3T3 cytotox: cytotoxic compounds in NIH 3T3 cells; AID 1345082; Potency, µM (highest dose often 96.7 µM), for the others: at the top dose activity change, negative = cytotoxicity, hits mostly inhibitors; NIH 3T3 viability, CellTiter-Glo ATP luminescence, 48-72 h; actives 4.3% (n = 94,000); further: nearly all actives have a fitted effect of over 55% in size
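Luminescent ATP readout (CellTiter-Glo, 10 min RT) after 48 or 72 hr compound exposure of NIH 3T3 cells seeded at 400 cells/well in 1536-well format; quantitative HTS.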
Luciferase inh: Photinus pyralis luciferase inhibition; P08659; actives 2.5% (n = 76,000); Potency, µM (top dose mostly 115 µM), usual class: inhibitors; purified P. pyralis luciferase, luminescence, biochemical; further: nearly all actives have a fitted effect of over 65% in size
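Luminescence read by CCD imaging after purified firefly luciferase (10nM final) was added to substrate buffer holding 10uM D-luciferin and 10uM ATP, pH 7.5, pre-dosed with compound.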
hNpr1 antagonist: antagonists of human natriuretic peptide receptor Npr1; actives 1.6% (n = 76,000); HEK293 hNpr1 GloSensor cGMP, ANP-stimulated luminescence; Potency, µM (series often up to 46.3 µM), for the others: top-dose activity change, negative = inhibition, hits mostly inhibitors; calls by dose curve; further: nearly all actives have a fitted effect of over 60% in size
Target sequence (P16066 whole entry, looked up): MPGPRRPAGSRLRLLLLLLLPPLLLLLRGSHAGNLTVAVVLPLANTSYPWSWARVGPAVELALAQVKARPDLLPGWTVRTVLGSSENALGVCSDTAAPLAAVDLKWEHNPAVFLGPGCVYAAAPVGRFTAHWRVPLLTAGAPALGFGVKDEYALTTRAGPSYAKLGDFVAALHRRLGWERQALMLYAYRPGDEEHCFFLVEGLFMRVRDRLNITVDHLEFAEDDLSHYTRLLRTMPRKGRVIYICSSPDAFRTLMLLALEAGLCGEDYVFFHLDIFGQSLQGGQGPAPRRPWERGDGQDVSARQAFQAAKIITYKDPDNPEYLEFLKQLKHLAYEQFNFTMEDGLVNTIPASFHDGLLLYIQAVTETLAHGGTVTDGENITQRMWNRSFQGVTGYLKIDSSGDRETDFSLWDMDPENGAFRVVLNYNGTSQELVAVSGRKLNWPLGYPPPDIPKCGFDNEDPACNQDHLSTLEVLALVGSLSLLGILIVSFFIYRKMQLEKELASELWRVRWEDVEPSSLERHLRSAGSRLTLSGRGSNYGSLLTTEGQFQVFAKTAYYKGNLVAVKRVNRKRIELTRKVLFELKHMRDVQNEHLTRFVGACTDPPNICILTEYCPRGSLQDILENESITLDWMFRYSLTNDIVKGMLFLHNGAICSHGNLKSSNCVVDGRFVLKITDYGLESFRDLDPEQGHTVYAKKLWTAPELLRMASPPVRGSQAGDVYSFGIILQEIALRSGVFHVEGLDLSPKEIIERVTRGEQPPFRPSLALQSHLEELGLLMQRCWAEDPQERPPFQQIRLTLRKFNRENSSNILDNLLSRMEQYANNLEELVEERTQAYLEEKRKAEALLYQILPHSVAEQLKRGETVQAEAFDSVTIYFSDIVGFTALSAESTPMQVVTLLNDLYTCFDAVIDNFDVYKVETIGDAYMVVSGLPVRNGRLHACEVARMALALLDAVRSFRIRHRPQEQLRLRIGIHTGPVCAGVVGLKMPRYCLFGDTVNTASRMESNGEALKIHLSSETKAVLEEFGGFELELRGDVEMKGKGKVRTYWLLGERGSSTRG
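HEK293 cells stably expressing human Npr1 and cGMP GloSensor pGS-40F, loaded 2 h with 2% GloSensor reagent, given compound 30 min at room temperature. Luminescence read before and 20 min after 0.1 nM hNppA.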
HEK293 tox: kills HEK 293 cells | HEK 293 viability, ATP luminescence (CellTiter-Glo), 48-72 h | Potency, µM (highest dose often 115 µM), for the others: at the highest dose activity change, negative = cytotoxicity, hits mostly inhibitors | actives 6.6% (n = 94,000); further: nearly all actives have a fitted effect of over 60% in size
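Pintool-delivered compounds were incubated with HEK 293 cells (250 cells/well) at 37 degree Celsius for 48 or 72 hr. ATP-dependent luminescence (CellTiter-Glo) then reported remaining viable cells.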
* = called active by the depositor; i = inactive; u = inconclusive; x = not tested or not shown; [ ] = another dose, or the depositor's remark. An excerpt weighted towards active compounds, which were near 11% of everything screened. Unless noted, the call rests on the fitted dose curve; in most records, active means well fitted curve in the direction sought with a large enough effect; inconclusive means small, poorly fitted or top-dose-only effect, or another doubt; inactive means no such curve, though single readings can be large; an effect the other way counts as inactive or inconclusive. On the % scale 0 is the no-effect control and ±100 the full control effect; potency means the concentration at half of the fitted maximal effect.

SMILES	3T3 cytotox	Luciferase inh	hNpr1 antagonist	HEK293 tox
Cn1ncc2c(C(=O)NCc3cccc(Cl)c3)cc(-c3ccc(Cl)cc3)nc21	-16%	x	x	-13%
O=C(O)CCC(=O)N1Cc2ccccc2CC2(CCCN2Cc2ccccc2)C1 (centres undefined)	-6%	x	x	-2%
COc1cccc(C(=O)NC2CCCN(Cc3ccc(-c4cc(C)cc(C)c4)cc3)C2)c1 (centres undefined)	40µM*	x	x	u
COc1ccc(OCc2nc(C3CN(C(=O)C4(c5ccccc5)CC4)C3)no2)cc1	u	i	-4%	u
COc1ccccc1Nc1ccnc(N2CCCC(C(=O)NCc3cccc(F)c3)C2)n1 (centres undefined)	13µM*	x	x	11µM*
CCCCn1c(=O)c(C(=O)NC2CCCC2)nc2cccnc21	-37%[138 µM]	x	x	u
CC1(c2ccccc2)N(Cc2ccccc2C#N)C(=O)OC12CCN(C(=O)Cc1ccc(O)cc1)CC2 (centres undefined)	11µM*	i	1%	-23%
COCCN1C[C@H]2COc3ccccc3[C@H]2N(C(=O)COC)CCC1=O	u	x	x	-7%
O=C(c1cccc2[nH]ccc12)N1CC(Oc2cccc(-c3nc(-c4ccccc4)no3)c2)C1	u	u	1%	35µM*
CC(=O)NC1(C)CCCN(Cc2cc(-c3cccc(N(C)C)c3)cs2)C1 (centres undefined)	u	71µM*	-1%[70.6 µM]	63µM*
Cn1ncc2c(C(=O)NCc3cccc(C(F)(F)F)c3)cc(-c3ccsc3)nc21	u	x	x	28µM*
CC1=C[C@@H](CNC(=O)c2cnccn2)[C@H](C(C)C)C[C@H]1CC(=O)NCCN1CCOCC1	-3%	i	1%	-5%
O=C(NC1CCC(O)CC1)c1ccc(-c2ncc3cnc(-c4cccc(F)c4)cn23)cc1 (centres undefined)	-26%[138 µM]	i	-3%[70.6 µM]	71µM*
O=C(NCc1ccc(F)cc1)C1CCN(c2nc3ncccc3o2)CC1	-13%	x	x	i
Cc1nnc2ccc(N3CCCC(N[S+](=O)([O-])c4cccs4)C3)nn12 (centres undefined)	-28%	x	x	-11%
CNC(C)c1ccccc1Cl (centres undefined)	0%[174 µM]	x	x	i
O=C(N[C@H]1CCN2C(=O)c3cc(-c4ccccc4F)ccc3NC(=O)[C@@H]2C1)c1ccc(F)c(Cl)c1	10µM*	i	u	10µM*
CC1(c2noc(-c3ccncc3)n2)CCN(C(=O)CCc2cc(Cl)no2)CC1	-26%	x	x	u
COC(=O)c1ccc2nc(C[C@@H]3C[C@@H](C(C)C)[C@H](CN(C)C)C=C3C)[nH]c2c1	71µM*	i	-12%[70.6 µM]	u
COc1ccc(CNC(=O)[C@@H]2Cc3c[nH]c4cccc(c34)[C@H](CC(C)C)N2)cc1	45µM*	i	-12%[70.6 µM]	79µM*
CCCNC(=O)C1c2ccccc2C(=O)N(C2CCCCC2)C12CCCCC2 (centres undefined)	u	i	2%	40µM*
Cc1oc(-c2cccc(Cl)c2)nc1CN1CCN(C(=O)N(C)C)CC1	-23%	i	5%	u
O=C1Nc2ccc(-c3cccc(C(F)(F)F)c3)cc2C(=O)N2CCN(C(=O)C3CCCC3)C[C@@H]12	u	i	-3%	40µM*
O=C(NCc1ccc2c(c1)OCO2)[C@@H]1C[C@@H](c2ccc(F)cc2)N(CCOc2ccccc2)C1	u	i	-5%	i
COc1cccc(CNC(=O)c2ccc3nnc(-c4ccccc4OC)n3c2)c1	-24%	x	x	2%
SMILES	3T3 cytotox	Luciferase inh	hNpr1 antagonist	HEK293 tox
c1ccc(CCCCn2ccnc2-c2cc3n(n2)CCCNC3)cc1	u	i	0%	-29%
O=C1NC(=NC2CCCC2)C2(CCCN(Cc3ccsc3)C2)N1c1cccnc1 (centres undefined)	28µM*	x	x	3%
COc1ccc(Nc2ccnc(N3CCC(NC(=O)C4CCCC4)CC3)n2)cc1	u	x	x	50µM*
COc1ncccc1CN1CCCn2nc(C)c(-c3ccccc3C(C)C)c21	45µM*	i	-24%[70.6 µM]	50µM*
CCc1ccccc1OCC(=O)c1ccc2c(c1)N(CC(=O)Nc1ccc(F)cc1)C(=O)CO2	32µM*	i	-3%	40µM*
O=C(NC1CCCC1)N1CCCC(C(=O)N2CCC(N3Cc4cccn4C3=O)CC2)C1 (centres undefined)	-15%	x	x	u
CNC(=O)[C@H]1CN(C(=O)c2cc(C)oc2C)[C@]2(C)C(=O)N(CC3CC3)c3ccccc3[C@H]12	u	x	x	-8%[57.5 µM]
O=C(Cc1ccccn1)NCCNC(=O)c1cccc(-c2ccc(C(F)(F)F)cc2)c1	-27%	x	x	-20%
Cn1ncc2c(C(=O)NCc3cccc(Cl)c3)cc(-c3ccc(F)cc3)nc21	u	x	x	35µM*
Cc1oc2ccn(Cc3ccc(F)cc3)c(=O)c2c1C(=O)NC1CCCCCC1	u	i	-28%	35µM*
O=S(=O)(N[C@H]1[C@H](O)[C@H](O)C[C@@H]1c1ccc(C(F)(F)F)cc1)c1ccc(F)cc1	u	i	-30%[70.6 µM]	71µM*
CCNC(=O)N1CCOc2ccc(CCC(=O)Nc3ccc(F)cc3F)cc2C1	-30%	i	u	40µM*
Cc1nc(C)c(C(=O)N2CC[C@@H]3CN(Cc4ccccc4)[C@@H]3C2)s1	-15%	x	x	0%
Cc1ccc(NC(=O)Cn2ccn3nc4c(c3c2=O)CCCCC4)c(C)c1	-26%	u	-2%	-15%
Cc1ccc(-n2nc(C)c([C@H]3C=C[C@@H](OC(=O)Nc4ccc(C(C)C)cc4)C3)c2C)cc1Cl	u	i	-12%	28µM*
Cc1nn2c(c1-c1ccccc1C(C)C)N(Cc1ccc(F)cc1)CCC2	28µM*	i	-15%[70.6 µM]	50µM*
CC1CCN(C(=O)CN2C(=O)NC(c3ccccc3)C3=C2COC3=O)CC1 (centres undefined)	i	i	6%	1%
O=C(Cc1ccc(OC(F)(F)F)cc1)N1CCC(c2n[nH]c(=O)n2-c2ccccc2)CC1	u	i	3%	4%
OCc1ccc(CN2C[C@H](O)C[C@H]2c2nc(-c3ccc(OC(F)(F)F)cc3)no2)o1	u	45µM*	-12%[70.6 µM]	u
CN(C)C[C@@H]1CN(C2CCOCC2)C[C@H]1NC(=O)c1cc2ccccc2[nH]1	u	i	-19%	32µM*
